Test results taken from PubChem BioAssay (Tox21).
Results filed as inconclusive are left out. Calls of active or inactive are those of the source. Unless noted, calls come from the whole dose curve; as a rule, active = well fitted curve in the direction sought with a large enough effect in the repeat runs; inconclusive = weak or mixed curves; inactive = no such curve, though single readings can be large; an effect the other way counts as inactive or inconclusive.

experiment: qHTS assay to identify small molecule agonists of the progesterone receptor (PR) signaling pathway - cell viability counter screen (AID 1346799; calls by dose curve; note: nearly all actives have a fitted effect of over 45% in size); conditions: PR-UAS-bla HEK293T viability, CellTiter-Glo luminescence, 16 h; series mostly up to 92.4 µM; activity change, negative = cytotoxicity: at the top concentration
Method in brief: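 Using the same plates as the PR reporter screen, HEK293T PR-UAS-bla cells received compounds for 16 hr at 37C and were then lysed with CellTiter-Glo; luminescence was read 30 min later at room temperature.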
% is set by controls: 0 for no effect and ±100 for the full control effect; potency is the fitted concentration of half-maximal effect.

SMILES	activity change, negative = cytotoxicity	Potency
CC(NN)c1ccccc1 (stereo not drawn)	-7.08% [at 19 µM] (inactive)	
CC(C)(C)C(=O)OCOC(=O)C1N2C(=O)CC2S(=O)(=O)C1(C)C (stereo not drawn)	0.0027% [at 42.5 µM] (inactive)	
CCN(Cc1cccnc1)C(=O)c1cccc(Cl)c1[C@]1(C)C(=O)N(Cc2ccc(OC)cc2OC)c2ccc(Cl)cc21	2.01% (inactive)	
Cc1ccc(O)c(C(C)(C)C)c1		inactive
CCCCCCCCCCC=O	9.62% (inactive)	
CC(C)(C)CC(C)(C)c1ccc(O)c(Cc2ccc(Cl)cc2Cl)c1		33.5 µM (active)
Cc1onc(-c2c(Cl)cccc2Cl)c1C(=O)N[C@@H]1C(=O)N2[C@@H]1SC(C)(C)[C@@H]2C(=O)O	4.38% [at 42.5 µM] (inactive)	
Clc1ccc(C(Cn2ccnc2)OCc2ccc(Sc3ccccc3)cc2)c(Cl)c1 (stereo not drawn)	0% [at 42.5 µM] (inactive)	
NC(=O)NS(=O)(=O)c1ccc(N)cc1	-0.14% [at 42.5 µM] (inactive)	
CN(C)c1ccc(C2(c3ccc(N(C)C)cc3)OC(=O)c3cc(N(C)C)ccc32)cc1	-12.3% (inactive)	
Cc1onc(-c2ccccc2Cl)c1C(=O)N[C@@H]1C(=O)N2[C@@H]1SC(C)(C)[C@@H]2C(=O)O	1.57% [at 42.5 µM] (inactive)	
O=C(O)c1cc(O)c2c(c1)C(=O)c1cccc(O)c1C2=O	29.6% (inactive)	
CC(C)(C)CC(C)(C)c1ccc(OCCOCC[N+](C)(C)Cc2ccccc2)cc1		48.5 µM (active)

experiment: qHTS assay to identify small molecule antagonists of the TGF-beta/Smad signaling pathway - cell viability counter screen (AID 1346824); conditions: SBE-bla HEK293T viability, CellTiter-Glo luminescence; series mostly up to 76.8 µM; viability change, negative = cytotoxic: at the top concentration; note: nearly all actives have a fitted effect of over 50% in size
Method in brief: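 SBE-bla HEK 293T cells, incubated overnight, then compound plus 0.25 ng/mL TGF-beta1 (stock added) for 5 hr at 37 C. Viability was read in the same wells by CellTiter-Glo luminescence after 30 min at room temperature.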

SMILES	viability change, negative = cytotoxic	Potency
CC(NN)c1ccccc1 (stereo not drawn)	2.36% [at 15.8 µM] (inactive)	
CCCCCCCC[P+](CCCCCCCC)(CCCCCCCC)CCCCCCCC		21.7 µM (active)
CC(C)(C)C(=O)OCOC(=O)C1N2C(=O)CC2S(=O)(=O)C1(C)C (stereo not drawn)	3.77% [at 35.3 µM] (inactive)	
O=C(N/N=C/c1ccccc1O)c1ccncc1	15.8% [at 35.3 µM] (inactive)	
CCN(Cc1cccnc1)C(=O)c1cccc(Cl)c1[C@]1(C)C(=O)N(Cc2ccc(OC)cc2OC)c2ccc(Cl)cc21	-2.33% (inactive)	
N/C(=N\N=C\c1ccc(Cl)cc1)N/N=C/c1ccc(Cl)cc1	-29.1% [at 35.3 µM] (inactive)	
Cc1ccc(O)c(C(C)(C)C)c1		inactive
CCCCCCCCCCC=O	-1.85% (inactive)	
CCCCCCCCOc1ccccc1C(=O)Nc1ccc(C(=O)OCC[N+](C)(CC)CC)cc1	-15.4% [at 35.3 µM] (inactive)	
CC(=O)S[C@@H]1CC2=CC(=O)CC[C@]2(C)[C@H]2CC[C@@]3(C)[C@@H](CC[C@@]34CCC(=O)O4)[C@H]12	-6.98% (inactive)	
C/C=C1/C(=O)C[C@H]2[C@@H]3CCC4=CC(=O)CC[C@]4(C)[C@H]3CC[C@]12C	-10.1% (inactive)	
C[C@]12CCC(=O)C=C1CC[C@@H]1[C@@H]2[C@@H](O)C[C@@]2(C)[C@H]1CC[C@]2(O)C(=O)COC(=O)CCC(=O)O	8.27% [at 35.3 µM] (inactive)	
CC(C)(C)CC(C)(C)c1ccc(O)c(Cc2ccc(Cl)cc2Cl)c1		21.3 µM (active)
CCN(CC)CCNC(=O)c1c(C)[nH]c(/C=C2\C(=O)Nc3ccc(F)cc32)c1C	-9.08% [at 35.3 µM] (inactive)	
NNc1nc(-c2ccccc2)cs1	-1.38% (inactive)	
CCCCCCCCS(=O)C(C)Cc1ccc2c(c1)OCO2 (stereo not drawn)	0.509% (inactive)	
CCCCCCCC[N+](CCCCCCCC)(CCCCCCCC)CCCCCCCC		48.9 µM (active)
CCCCC(CC)COP(=O)(O)OCC(CC)CCCC (stereo not drawn)		inactive
O=C1CCCc2c1cc1ccc3cccc4ccc2c1c34	-24.5% (inactive)	
NC(=O)NS(=O)(=O)c1ccc(N)cc1	-0.248% [at 35.3 µM] (inactive)	
O=c1cc(-c2ccc(O)cc2)oc2cc(O)cc(O)c12		inactive
O=C(Oc1ccccc1)c1ccccc1C(=O)Oc1ccccc1	-3.91% (inactive)	
CCC1=C[C@@H]2CN(C1)Cc1c([nH]c3ccccc13)[C@@](C(=O)OC)(c1cc3c(cc1OC)N(C)[C@H]1[C@@](O)(C(=O)OC)[C@H](OC(C)=O)[C@]4(CC)C=CCN5CC[C@]31[C@@H]54)C2	2.63% [at 35.3 µM] (inactive)	
Cc1onc(-c2ccccc2Cl)c1C(=O)N[C@@H]1C(=O)N2[C@@H]1SC(C)(C)[C@@H]2C(=O)O	-2.32% [at 35.3 µM] (inactive)	
O=C(O)c1cc(O)c2c(c1)C(=O)c1cccc(O)c1C2=O	10.3% (inactive)	
CC(C)(C)CC(C)(C)c1ccc(OCCOCC[N+](C)(C)Cc2ccccc2)cc1		48.9 µM (active)

experiment: qHTS assay to identify small molecule agonists of the TGF-beta/Smad signaling pathway - cell viability counter screen (AID 1346829); conditions: SBE-bla HEK293T viability, CellTiter-Glo luminescence, 5 h; series mostly up to 76.8 µM; activity change, negative = cytotoxicity: at the top concentration; note: nearly all actives have a fitted effect of over 45% in size; for activity change, negative = cytotoxicity: top concentration of the series differs between compounds
Method in brief: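 Here the cytotoxicity of library compounds is measured in SBE-bla HEK 293T cells treated for 5 hr, using CellTiter-Glo added to wells already read for the beta-lactamase reporter.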

SMILES	activity change, negative = cytotoxicity	Potency
CC(NN)c1ccccc1 (stereo not drawn)	-16.9% [at 15.8 µM] (inactive)	
CCCCC(CC)CN=C(N)NC(N)=NCCCCCCN=C(N)NC(N)=NCC(CC)CCCC (stereo not drawn)		23.9 µM (active)
CCCCCCCC[P+](CCCCCCCC)(CCCCCCCC)CCCCCCCC		17.3 µM (active)
CC(C)(C)C(=O)OCOC(=O)C1N2C(=O)CC2S(=O)(=O)C1(C)C (stereo not drawn)	17.7% [at 35.3 µM] (inactive)	
O=C(N/N=C/c1ccccc1O)c1ccncc1	5.04% [at 35.3 µM] (inactive)	
CCN(Cc1cccnc1)C(=O)c1cccc(Cl)c1[C@]1(C)C(=O)N(Cc2ccc(OC)cc2OC)c2ccc(Cl)cc21	2.59% (inactive)	
Cc1ccc(O)c(C(C)(C)C)c1		inactive
CCCCCCCCCCC=O	-1.03% (inactive)	
CCCCCCCCOc1ccccc1C(=O)Nc1ccc(C(=O)OCC[N+](C)(CC)CC)cc1	-15.7% [at 35.3 µM] (inactive)	
CC(=O)S[C@@H]1CC2=CC(=O)CC[C@]2(C)[C@H]2CC[C@@]3(C)[C@@H](CC[C@@]34CCC(=O)O4)[C@H]12	-7.19% (inactive)	
C/C=C1/C(=O)C[C@H]2[C@@H]3CCC4=CC(=O)CC[C@]4(C)[C@H]3CC[C@]12C	-0.227% (inactive)	
C[C@]12CCC(=O)C=C1CC[C@@H]1[C@@H]2[C@@H](O)C[C@@]2(C)[C@H]1CC[C@]2(O)C(=O)COC(=O)CCC(=O)O	-5.26% [at 35.3 µM] (inactive)	
CC(C)(C)CC(C)(C)c1ccc(O)c(Cc2ccc(Cl)cc2Cl)c1		19 µM (active)
Cc1onc(-c2c(Cl)cccc2Cl)c1C(=O)N[C@@H]1C(=O)N2[C@@H]1SC(C)(C)[C@@H]2C(=O)O	-0.0511% [at 35.3 µM] (inactive)	
CC[C@H]1O[C@]2(CC[C@@H]1C)C[C@@H]1C[C@@H](C/C=C(\C)C[C@@H](C)/C=C/C=C3\CO[C@@H]4[C@H](O)C(C)=C[C@@H](C(=O)O1)[C@]34O)O2		54.5 µM (active)
CCN(CC)CCNC(=O)c1c(C)[nH]c(/C=C2\C(=O)Nc3ccc(F)cc32)c1C	-7.92% [at 35.3 µM] (inactive)	
CCCC(c1cc(C(C)(C)C)c(O)cc1C)c1cc(C(C)(C)C)c(O)cc1C		24.8 µM (active)

SMILES	activity change, negative = cytotoxicity	Potency
NNc1nc(-c2ccccc2)cs1	-9.75% (inactive)	
CCCCCCCCS(=O)C(C)Cc1ccc2c(c1)OCO2 (stereo not drawn)	-6.43% (inactive)	
[Cl][Au]([Cl])[Cl]		54.9 µM (active)
CCCCCCCC[N+](CCCCCCCC)(CCCCCCCC)CCCCCCCC		43.6 µM (active)
CCCCC(CC)COP(=O)(O)OCC(CC)CCCC (stereo not drawn)		inactive
Clc1ccc(C(Cn2ccnc2)OCc2ccc(Sc3ccccc3)cc2)c(Cl)c1 (stereo not drawn)	0.378% [at 35.3 µM] (inactive)	
Cc1[nH]nc2c1N=C(c1ccccc1Cl)c1cc([N+](=O)[O-])ccc1N2		4.36 µM (active)
O=C1CCCc2c1cc1ccc3cccc4ccc2c1c34	-0.269% (inactive)	
N=C1C=CC(=C(c2ccc(N)cc2)c2ccc(N)cc2)C=C1	-28.5% (inactive)	
NC(=O)NS(=O)(=O)c1ccc(N)cc1	-11.7% [at 35.3 µM] (inactive)	
O=c1cc(-c2ccc(O)cc2)oc2cc(O)cc(O)c12		inactive
O=C(Oc1ccccc1)c1ccccc1C(=O)Oc1ccccc1	-6.04% (inactive)	
CN(C)c1ccc(C2(c3ccc(N(C)C)cc3)OC(=O)c3cc(N(C)C)ccc32)cc1	5.16% (inactive)	
CCC1=C[C@@H]2CN(C1)Cc1c([nH]c3ccccc13)[C@@](C(=O)OC)(c1cc3c(cc1OC)N(C)[C@H]1[C@@](O)(C(=O)OC)[C@H](OC(C)=O)[C@]4(CC)C=CCN5CC[C@]31[C@@H]54)C2	-3.22% [at 35.3 µM] (inactive)	
Cc1onc(-c2ccccc2Cl)c1C(=O)N[C@@H]1C(=O)N2[C@@H]1SC(C)(C)[C@@H]2C(=O)O	-3.57% [at 35.3 µM] (inactive)	
O=C(O)c1cc(O)c2c(c1)C(=O)c1cccc(O)c1C2=O	-17.1% (inactive)	
CC(C)(C)CC(C)(C)c1ccc(OCCOCC[N+](C)(C)Cc2ccccc2)cc1		43.6 µM (active)
